# Test results from PMC5540273 (PLoS ONE, 2017).
# System: EPHA3
# Conditions: concentration: 1 μM, replicates: in singlicate; n = 1
# 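Further: KINOMEscan kinase panel screen.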
row,Structure (SMILES),%Inh [%]
1,CNC(=O)c1ccccc1Nc1nc(Nc2ccc(N3CCOCC3)cc2)ncc1Cl.Cl [GSK1576028],76
2,COc1ccc(Nc2nccc(NCCNC(=O)c3cc4ccccc4s3)n2)cc1 [GSK1379896],0
3,COc1cc(Nc2nccc(-c3c(-c4cccc(NC(=O)c5c(F)cccc5F)c4)nn4ccccc34)n2)cc(OC)c1OC [GSK323521],0
4,Cc1ccc(C(=O)N2CC[C@@H](O)C2)cc1-n1c(C)cc(OCc2ccc(F)cc2F)c(Br)c1=O,42
5,Cc1ccc(S(=O)(=O)Nc2ccc(Nc3nccc(Nc4cccc5[nH]ncc45)n3)cc2)cc1 [GSK581271],0
6,COc1cc2c(cc1OCCN1CCNCC1)ncc1c3ccc(C#N)cc3[nH]c21,0

# System: EPHA4
# Conditions: concentration: 1 μM, replicates: in singlicate; n = 1
row,Structure (SMILES),%Inh [%]
1,CC(=O)N1CCN(c2ccc(Nc3nccc(-c4sc(C(C)C)nc4-c4cccc(NS(=O)(=O)c5cccc(Cl)c5)c4)n3)cn2)CC1 [GSK1660437],0
2,CN(C)S(=O)(=O)c1cc(-c2ccc3nccc(-c4cccc(S(N)(=O)=O)c4)c3c2)cnc1N [GSK1669921],20
3,O=C(NC1CCN(c2ccnc(Nc3ccc(F)cc3)n2)C1)c1cc2ccccc2s1 (stereo not shown) [GSK1379716],16
4,Cn1cc(-c2ccc3c(c2)CCN3C(=O)Cc2cccc(Cl)c2)c2c(N)ncnc21 [GSK2606590],0
5,FC(F)(F)c1ccc(/C=C/c2cncnc2Nc2ccc3[nH]c(Cc4ccccc4)nc3c2)cc1 [GW709199],0
6,Cl.c1ccc(-c2ccc3c(Nc4ccc5[nH]ccc5c4)ccnc3c2)nc1 [GW440138],0
7,c1ccc(-c2n[nH]cc2Nc2ccnc3ccccc23)nc1 [GW694077],4
8,CC(C)c1nc(-c2cccc(NS(=O)(=O)c3c(F)cccc3F)c2F)c(-c2ccnc(Nc3ccc(N4CCOCC4)nc3)n2)s1 [GSK2008607],74
9,COc1cc(Nc2nccc(N3CCC(NC(=O)c4cc5ccccc5s4)C3)n2)cc(OC)c1OC (stereo not shown) [GSK1379760],7
10,COc1cc(Nc2ncc3c(C)nc(-c4cc5ccccc5[nH]4)n3n2)cc(OC)c1OC [GW869516],46
11,Cn1cc(-c2[nH]c3cc(NC(=O)[C@H](N)C4CCCCC4)cc4c3c2C=NNC4=O)cn1,11
12,COC(=O)Nc1nc2ccc(Oc3ccc(NC(=O)Nc4cc(C(F)(F)F)ccc4F)cc3)cc2n1C.Cl [GW692089],65
13,CCS(=O)(=O)c1ccc(OC)c(Nc2nccc(-c3c(-c4cccc(NC(=O)c5c(F)cccc5F)c4)nn4ncccc34)n2)c1 [GSK326180],100
14,CCn1c(-c2nonc2N)nc2c(C#CC(C)(C)O)nc(OC[C@H](N)c3ccccc3)cc21 [GSK943949],0
15,CC(=O)Nc1nc2cnc(Nc3cc(NC(=O)c4cccc(C5(C#N)CC5)c4Cl)ccc3C)nc2s1,59
16,COc1ccc(CNC(=O)NC2CCN(c3ccnc(Nc4ccc(F)cc4)n3)CC2)cc1 [GSK1379788],0
17,O=C(O)C(F)(F)F.O=C(O)C(F)(F)F.O=c1[nH]ccc2nc(N[C@@H]3CCCNC3)nc(Nc3ccc(S(=O)(=O)N4CCOCC4)cc3)c12 [GSK2177277],57
18,Cc1occc1-c1ncc(OC[C@@H](N)Cc2c[nH]c3ccccc23)cc1-c1ccc2[nH]nc(C)c2c1.O=C(O)C(F)(F)F [GSK682037],0
19,CSc1cccc2c(-c3ccncn3)c(-c3ccc(F)cc3)nn12 [GW514786],0

row,Structure (SMILES),%Inh [%]
1,CN1CCN(Cc2cccc(-c3ccc4c(Nc5ccc(Oc6ccccc6)cc5)ccnc4c3)c2)CC1 [GW578342],0
2,COc1cccc(NC(=O)NC2CCN(c3ccnc(Nc4cc(OC)c(OC)c(OC)c4)n3)C2)c1 (stereo not shown) [GSK1379763],0
3,CN1CCN(CCCNc2nccc(-c3c(-c4ccc(F)cc4)nn4cc(C(F)(F)F)ccc34)n2)CC1 [GW621581],1
4,COc1cc(Nc2nccc(N3CCC(NC(=O)Nc4cccc(C(C)=O)c4)C3)n2)cc(OC)c1OC (stereo not shown) [GSK1379753],3
5,Cn1cc(-c2ccc3c(c2)CCN3C(=O)Cc2cccc(F)c2)c2c(N)ncnc21 [GSK2603358],7
6,Clc1ccc(-c2nn3ncccc3c2-c2ccnc(Nc3ccc4c(c3)OCCO4)n2)cc1 [GW829116],12
7,Cl.Cl.NCC(NC(=O)c1cc(-c2ccccc2)c(-c2ccnc3[nH]ccc23)s1)c1ccccc1 (stereo not shown) [GSK1321561],2
8,c1ccc(Oc2ccc(Nc3ccnc4cc(-c5ccc(CNCCN6CCOCC6)o5)ccc34)cc2)nc1 [GW567145],0
9,CC(C)(C)c1ccc2nccc(Nc3cccc(O)c3)c2c1 [GW856795],18
10,COc1ccc(-c2coc3ccc(-c4nnc(SCc5ccc(OC)c(C(F)(F)F)c5)o4)cc23)cc1,8
11,COc1cccc(C2=C(Nc3ccc(Cl)c(C(=O)O)c3)C(=O)NC2=O)c1 [SB-390769],0
12,O=C(Nc1n[nH]c2nc(-c3ccc(O)cc3)ccc12)C1CC1 [SB-710363],3
13,CNC(=O)c1ccccc1Nc1nc(Nc2ccc(N3CCOCC3)cc2)ncc1Cl.Cl [GSK1576028],29
14,COc1ccc(Nc2nccc(NCCNC(=O)c3cc4ccccc4s3)n2)cc1 [GSK1379896],0
15,COc1cc(Nc2nccc(-c3c(-c4cccc(NC(=O)c5c(F)cccc5F)c4)nn4ccccc34)n2)cc(OC)c1OC [GSK323521],0
16,Cc1ccc(C(=O)N2CC[C@@H](O)C2)cc1-n1c(C)cc(OCc2ccc(F)cc2F)c(Br)c1=O,0
17,Cc1ccc(S(=O)(=O)Nc2ccc(Nc3nccc(Nc4cccc5[nH]ncc45)n3)cc2)cc1 [GSK581271],13
18,COc1cc2c(cc1OCCN1CCNCC1)ncc1c3ccc(C#N)cc3[nH]c21,1
